MEKK2 WT-MEK5: modulators of MEK5 binding to wildtype MEKK2, primary screen, biochemical, multiplex bead flow cytometry, Alexa488-MEK5. Mitogen-activated protein kinase kinase kinase 2 (Homo sapiens), Q9Y2U5. Alexa488-MEK5 binding to MEKK2 WT; actives lie on both sides. binding response (% of control), % at 10 µM. 1.1% of 290,000 active. AID 1531, 2009; in the data active means binding response below about 67% or above about 130%
NTR1 agonist: agonists of human NTR1, primary screen, imaging, U2OS cells, beta-arrestin-GFP, high content. Neurotensin receptor type 1 (Homo sapiens), P30989. AID 493036, 2011. NTR1-U2OS beta-arrestin-GFP spot imaging, agonist mode. 0.17% of 330,000 active. activation, % at 20 µM;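 active means activation at or above 40% of the spot to cytoplasm intensity ratio, with at least 20 cells analyzed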;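 further: 0% = DMSO without peptide and 100% = 100 nM NTR1 peptide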
Target sequence (P30989 whole entry, looked up): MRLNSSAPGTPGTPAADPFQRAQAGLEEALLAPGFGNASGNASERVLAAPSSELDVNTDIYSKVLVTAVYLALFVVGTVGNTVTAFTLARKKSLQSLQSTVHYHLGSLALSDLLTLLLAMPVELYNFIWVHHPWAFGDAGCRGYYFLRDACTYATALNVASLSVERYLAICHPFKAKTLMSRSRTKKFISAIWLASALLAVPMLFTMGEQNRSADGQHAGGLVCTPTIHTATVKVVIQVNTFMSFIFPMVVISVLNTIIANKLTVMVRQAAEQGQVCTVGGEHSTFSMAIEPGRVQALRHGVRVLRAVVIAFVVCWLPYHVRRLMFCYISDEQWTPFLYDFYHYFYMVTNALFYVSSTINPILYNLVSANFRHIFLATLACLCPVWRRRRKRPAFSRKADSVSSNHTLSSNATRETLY
TMEM16A inh: TMEM16A chloride channel inhibitors, primary screen, cell-based, HTS | normalized B-score (activity score, 25-100; higher = stronger inhibition) at 10 µM | 1.2% of 310,000 active | HEK293 TMEM16A/YFP iodide influx fluorescence, ionomycin | Anoctamin-1 (Mus musculus), Q8BHY3;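 active means ratio plate-corrected score three or more library SD toward inhibition, starting fluorescence score within five deviations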;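 further: score derived from kinetic fluorescence span divided by baseline fluorescence per well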
MEKK3 PB1 HTS: modulators of MEKK3-MEK5 PB1 binding, primary screen, biochemical, wildtype MEKK3, multiplex bead flow cytometry, Alexa488-MEK5; bead-based flow cytometry, Alexa488-MEK5 binding to MEKK3; actives lie on both sides; 0 = blocked by unlabeled MEK5, 100 = vehicle; binding response (% of control), % at 10 µM; 1.4% of 290,000 active; AID 1529, 2009;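 active means binding response more than 3 SD above or below the average of its plate-row segment, actives on both sides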;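 further: Alexa488 bead fluorescence after subtracting the streptavidin-only scavenger bead signal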
TMEM16A act: TMEM16A chloride channel activators or potentiators, primary screen, cell-based, HTS. HEK293 TMEM16A/YFP-H148Q/I152L, iodide quench fluorescence; stronger effect = lower value. Anoctamin-1 (Mus musculus), Q8BHY3. B-score at 10 µM. 0.3% of 340,000 active;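 active means fluorescence-ratio B-score plate-corrected deviation score at least 3 library SD below zero, with starting fluorescence score within 5 deviations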;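 further: channel opened by trigger with iodide after compound preincubation; score built on the fluorescence ratio of max minus min over baseline; more negative score means more quench and so TMEM16A activation or potentiation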
MEKK2 mut-MEK5: MEK5 binding signal on mutant MEKK2 PB1, primary screen, biochemical, multiplex bead flow cytometry, Alexa488-MEK5; 0.35% of 290,000 active; Alexa488-MEK5 binding to MEKK2 mutant; percent response, % at 10 µM; AID 1530, 2009; in the data active means percent response above about 24%, passing the limit was not always enough
MEKK2wt confirm: modulators of MEK5 binding to wildtype MEKK2, confirmation, biochemical, single concentration, multiplex bead flow cytometry; shares compounds with MEKK3 PB1 HTS; Alexa488-MEK5 binding to MEKK2 WT; actives lie on both sides; binding response (% of control), % at 10 µM; 2.4% of 5,900 active; AID 1892, 2009; in the data active means binding response below about 16% or above about 210%; inactive means in between
MEKK2mut-MEK5: mutant MEKK2 PB1-MEK5 binding signal retest – biochemical, single concentration, multiplex bead flow cytometry, confirmation | Alexa488-MEK5 binding to MEKK2 mutant | percent response, % at 10 µM | 2% of 5,900 active | shares compounds with MEKK3 PB1 HTS; in the data active means percent response mostly above about 71%, no sharp cut-off; inactive means mostly below about 38%;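 further: higher means compound restores mutant binding toward wildtype level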
MEKK3 confirm: MEKK3 wild-type PB1 binding to MEK5, inhibitors, confirmation, biochemical, bead multiplex flow cytometry, single concentration, wildtype. shares compounds with MEKK3 PB1 HTS. Alexa488-MEK5 binding to MEKK3; stronger effect = lower value. binding response (% of control), % at 10 µM. 1.8% of 5,900 active. AID 1894, 2009;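 active means binding response below 72% of control, or above a set upper limit, though filed actives all read lower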;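 further: 100% = DMSO only wells and 0% = binding blocked by excess unlabeled MEK5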
Starred values were filed as active, the others as inactive; i = inactive; . = not tested or not shown; [ ] = another dose, or the depositor's remark. Only some compounds are listed: those with a hit (about 3.4% of all), similar ones and a draw of the others.

SMILES	MEKK2 WT-MEK5	NTR1 agonist	TMEM16A inh	MEKK3 PB1 HTS	TMEM16A act	MEKK2 mut-MEK5	MEKK2wt confirm	MEKK2mut-MEK5	MEKK3 confirm
O=C(CCNS(=O)(=O)c1ccccc1C(F)(F)F)NNC(=O)C1COc2ccccc2O1 (stereo unspecified)	.	-0.5	i	.	i	.	.	.	.
CN(C)CCCN(C(=O)c1ccc(S(=O)(=O)N(C)C2CCCCC2)cc1)c1nc2ccc(F)cc2s1	163.0*	17.2	i	107.0	i	28.0*	160.0	36.0	104.0
CCOC(=O)c1cc(CC)sc1NC(=O)c1cc(OC)c(OC)c(OC)c1	141.0*	8.3	i	119.0	i	15.0	105.0	-7.0	100.0
O=C(COC(=O)C1=NN(c2ccccc2)C(=O)CC1)Nc1ccc([N+](=O)[O-])cc1C(F)(F)F	.	0.7	.	.	i	.	.	.	.
O=C(Nc1ccc(N2CCCC2)cc1)c1ccc(Br)cc1	151.0*	0.0	i	105.0	i	10.0	124.0	13.0	94.0
O=C(Nc1ccc(C2SCCS2)cc1)c1ccccc1	82.0	-0.8	i	77.0	.	-23.0	.	.	.
CCOC(=O)CSc1nnc(COc2cccc(C)c2)o1	102.0	1.1	i	103.0	i	-2.0	.	.	.
O=C(CN1CCN(S(=O)(=O)c2ccccc2)CC1)Nc1ccccc1C(=O)c1ccccc1	103.0	0.5	i	128.0*	i	0.0	104.0	-4.0	99.0
CCCC(NC(=O)C(C)N1CCN(S(=O)(=O)c2ccccc2)CC1)c1ccccc1 (stereo unspecified)	.	6.1	.	.	i	.	.	.	.
CCCc1cnc(NCCNCC(O)COc2ccc(Cl)c(Cl)c2)nc1 (stereo unspecified)	144.0*	22.4	i	106.0	i	31.0	109.0	1.0	102.0
O=C(c1cccs1)c1ccc(-c2cccs2)s1	61.0*[inhibitor]	6.6	i	87.0	i	-9.0	91.0	1.0	100.0
CC(C)(C)c1ccc(C(=O)Oc2ccccc2CCC(=O)O)cc1	92.0	-0.3	i	88.0	i	-16.0	.	.	.
Nc1cc(S(=O)(=O)Nc2cc(Cl)ccc2Cl)ccc1N1CCCC1	40.0*[inhibitor]	1.5	i	36.0*[inhibitor]	i	-21.0	101.0	9.0	100.0
CN1CCN(c2ccccc2NC(=O)c2ccc(-c3ccc(Cl)c(Cl)c3)o2)CC1	139.0*	15.4	i	105.0	i	19.0	157.0	40.0	109.0
O=C(CN1CCN(S(=O)(=O)c2ccc(Br)cc2)CC1)N/N=C/c1ccco1	108.0	2.0	i	162.0*	i	1.0	103.0	5.0	100.0
COc1cc(/C=C/C(=O)C2C(=O)C=C(C)OC2=O)cc(OC)c1O (stereo unspecified)	117.0	0.2	i	135.0*	i	3.0	104.0	-4.0	100.0
CN(C)c1nc(N/N=C/c2ccccc2O)nc(Nc2ccc(F)cc2)n1	140.0*	26.2	i	110.0	i	23.0	108.0	-8.0	104.0
CCOC(=O)c1cc(CC)sc1NC(=O)c1ccc(N2C(=O)CCC2=O)cc1	101.0	3.7	i	102.0	i	-3.0	.	.	.
COc1ccc(/C=C/C(=O)c2cc3c(cc2N)OCO3)cc1	95.0	0.5	i	98.0	i	-5.0	.	.	.
CN1CCN(CCCNC(=O)c2ccc(/C=C3\Sc4ccccc4N(Cc4ccc(F)cc4)C3=O)cc2)CC1	163.0*	.	.	105.0	i	41.0	203.0	66.0	105.0
Cn1cnnc1SCC(=O)Nc1cc(S(=O)(=O)N2CCCCC2)ccc1Cl	63.0	0.7	i	62.0	i	-25.0	.	.	.
CC(=O)c1ccc(NC(=O)CSc2ccc(-c3ccc4c(c3)OCO4)nn2)cc1	103.0	0.4	i	130.0*	i	0.0	106.0	7.0	107.0
CCO[C@H]1c2c(ccc3ccc(=O)oc23)OC(C)(C)[C@@H]1O	.	2.0	.	.	i	.	.	.	.
Cn1nc(C(C)(C)C)c([N+](=O)[O-])c1C(=O)NCCO	100.0	2.4	i	95.0	i	-3.0	.	.	.
CC1CCc2c(sc(NC(=O)CSc3ncn[nH]3)c2C#N)C1 (stereo unspecified)	89.0	2.1	i	86.0	i	-31.0	.	.	.
SMILES	MEKK2 WT-MEK5	NTR1 agonist	TMEM16A inh	MEKK3 PB1 HTS	TMEM16A act	MEKK2 mut-MEK5	MEKK2wt confirm	MEKK2mut-MEK5	MEKK3 confirm
COc1cc(CNCc2cccnc2)ccc1OCC(=O)NC(C)(C)C	92.0	0.3	i	91.0	i	-4.0	.	.	.
CCOC(=O)c1cccc(NC2c3ccccc3C(=O)N2Cc2ccco2)c1 (stereo unspecified)	99.0	1.8	i	100.0	i	11.0	.	.	.
Cc1nc(C)c(NC(=O)OC(C)C)cc1NC(=O)OC(C)C	93.0	1.5	i	102.0	i	-2.0	.	.	.
COc1ccc(CCC(=O)N2CCCC(Nc3ccccc3)C2)cc1OC (stereo unspecified)	105.0	0.8	i	102.0	i	6.0	.	.	.
CC(=O)Oc1ccc(Oc2ccc(-c3noc(C)n3)cc2)cc1	98.0	-0.5	i	96.0	i	-2.0	.	.	.
Cc1ccccc1C(=O)NNC(=O)CSc1nnc(C)n1-c1ccccc1	96.0	-0.7	i	64.0*[inhibitor]	i	-1.0	100.0	-12.0	97.0
Cc1c(C)n(Cc2ccccc2)c2ccc(C(=O)OCCCN(C)C)cc12	158.0*	8.1	i	105.0	i	-2.0	151.0	39.0	104.0
COc1cc(C#N)c(NC(=O)CN2CCN(CCO)CC2)cc1OC	58.0	-1.4	i	47.0*[inhibitor]	i	-14.0	102.0	2.0	103.0
C=CCNC(=O)/C=C/c1c(F)cccc1Cl	109.0	1.1	i	184.0*	i	1.0	100.0	-1.0	105.0

From PubChem BioAssay
